Casp6 inh – caspase-6 (human) enzyme inhibition. P55212. purified caspase-6, Z-VEID-R110 cleavage fluorescence. inhibition, % at 12.5 µM. hit rate 0.53% among 350,000. AID 686996;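 active = mean inhibition across replicates at least about 35%, with every replicate also reaching that limit, limit read from the data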;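 also: 0% = median of neutral control wells and 100% = no fluorescence left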
NSD2 inh – NSD2 (human) methyltransferase inhibition; O96028; NSD2 peptide methylation, AlphaScreen, 120 min; inhibition, % at 12.5 µM; hit rate 0.54% among 310,000; AID 743445; in the data active = inhibition above about 50%
UBC9 SUMO inh – inhibitors of human SUMOylation (UBC9). P63279. HTRF SUMOylation assay, SAE1/SAE2 + UBC9, in vitro. inhibition, % at 35 µM. hit rate 0.36% among 290,000. AID 2006; in the data active = inhibition above about 50%, passing the limit was not always enough
Target sequence (P63279 whole entry, looked up): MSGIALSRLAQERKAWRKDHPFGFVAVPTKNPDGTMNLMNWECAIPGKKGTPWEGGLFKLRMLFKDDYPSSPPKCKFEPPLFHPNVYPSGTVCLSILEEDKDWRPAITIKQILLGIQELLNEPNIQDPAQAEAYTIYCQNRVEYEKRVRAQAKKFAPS
SIRT5 inh – inhibitors of human sirtuin-5 desuccinylase | Q9NXA8 | Purified SirT5, succinyl-peptide AMC, trypsin-coupled fluorescence | inhibition, % at 15 µM | hit rate 1.1% among 330,000; in the data active = inhibition above about 15%
Alpha artifact – interferes with AlphaScreen signal, flagging NSD2 false positives; shares compounds with NSD2 inh; AlphaScreen artifact counterscreen, preloaded methylated H4 peptide; AC35, µM (series often up to 10 µM), for inactives: top-dose activity change, negative = signal loss; hit rate 9.4% among 1,500; call rule not given here
* marks the source's active call; other numbers are inactive results; . = no result given. The list is not random: actives were taken first. Their share in the collection is about 1.6%.

SMILES	Casp6 inh	NSD2 inh	UBC9 SUMO inh	SIRT5 inh	Alpha artifact
C[C@@H]1CN([C@H](C)CO)C(=O)c2cc(C3=CCCCC3)cnc2O[C@H]1CN(C)C(=O)c1cccnc1	2	.	.	1	.
N#C/C(=C\c1ccc(-c2ccc(C(=O)O)cc2)o1)C(=O)NCC1CCCO1 (stereo unspecified)	.	54*	-8	.	-4%
COc1ccc(OCCSc2nnc(CCNC(=O)c3ccc(Cl)c(Cl)c3)n2C)cc1	-1	59*	-31	-2	1%
O=C(NC(=S)NNC(=O)c1ccccc1O)c1ccccc1	-1	1	-16	-5	.
CC(=O)c1c(C)[nH]c(C(=O)Nc2ccc(C)cc2Br)c1C	2	72*	5	-4	-5%
O=C(C[C@@H]1C[C@@H]2c3cc(NC(=O)Nc4ccccc4)ccc3O[C@@H]2[C@H](CO)O1)NC1CCCC1	2	.	.	1	.
O=c1cc(OCc2ccccc2)cc[nH]1	4	82*	.	-2	1%
CC(C)CC(=O)Nc1ncc([N+](=O)[O-])s1	20	4	6	-2	.
CCN(CC)CCNC(=O)c1ccc(CS(=O)(=O)c2ccccc2C)o1	-11	51*	-5	-6	-2%
CCc1ccc(C(O)c2ncc(-c3ccccc3F)[nH]2)cc1 (stereo unspecified)	2	0	.	-6	.
c1ccn(-c2ncnc3sc4c(c23)CCCC4)c1	.	11	12	.	.
O=C(c1ccccn1)N1C[C@@H]2[C@H](c3ccccc31)[C@@H](CO)N2C(=O)C1CCCCC1	1	.	.	5	.
COc1ccc(NC(=S)NCc2ccco2)cc1	.	1	-10	.	.
Cc1c(Cc2ccccc2)c(=O)oc2c(O)c(O)ccc12	17	61*	4	-4	-12%
COCC(=O)N(C)C[C@@H]1Oc2ncc(C#C[C@@H](C)O)cc2C(=O)N([C@H](C)CO)C[C@@H]1C	6	.	.	-2	.
COc1cccc(CN2[C@H](CO)[C@@H](c3ccccc3)C23CN(C(=O)C2CCOCC2)C3)c1	1	.	.	-1	.
O=C(CCN1C(=O)/C(=C\c2ccco2)SC1=S)Nc1ccc(C(=O)O)c(O)c1	73*	111*	.	57*	-17%
Cc1cccc(C)c1NC(=O)CN(C)C(=O)c1cccc(-n2cccc2)c1	15	-1	.	-2	.
O=C(NC1=C(NC2CCS(=O)(=O)C2)C(=O)c2ccccc2C1=O)c1ccccc1 (stereo unspecified)	95*	109*	19	2	-1%

High-throughput results deposited in PubChem by several laboratories.
